Results filed as inconclusive are left out. Where a call stands in place of a potency, no number is given. Active and inactive are the calls of the source. Unless noted, calls come from the whole dose curve; as a rule, active = well fitted curve in the direction sought with a large enough effect; inconclusive = small, poorly fitted or top-dose-only effect, or another doubt; inactive = no such curve, though single readings can be large; an effect the other way counts as inactive or inconclusive.
Assays:
[1] = OV-KATE Cancer Cell Toxicity qHTS against the NCATS CANVASS Library (AID 1347345)
How it was run: (§1)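 Viability read-out: CellTiter-Glo luminescence after 72 h compound exposure at 37 °C/5% CO2. Cells plated at 1000/well, 4 h pre-incubation; 11-point titration. Bortezomib served as control.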

[2] = UWB1.289 Cancer Cell Toxicity qHTS against the NCATS CANVASS Library (AID 1347347); note: nearly all actives have a fitted effect of over 60% in size; note: potency is the fitted concentration of half-maximal effect
How it was run: as §1

[3] = system: NAD(P)H diaphorase (Clostridium kluyveri); assay: Diaphorse counterscreen qHTS: Assay Interference Panel against the NCATS CANVASS Library (AID 1347362)
How it was run: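 Clostridium kluyveri diaphorase in PBS + 0.01% Tween-20 preincubated 15 min with compounds. Resazurin and NADH then added for 5 min at room temperature in the dark; resorufin fluorescence read (ex 525, em 598).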

[4] = qHTS for ATAD5 Antagonist screened against the NCATS CANVASS Library (AID 1347370); note: nearly all actives have a fitted effect of over 65% in size; note: potency is the fitted concentration of half-maximal effect;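 for activity change, negative = inhibition: HEK293T cells carrying an ATAD5 luciferase reporter co-treated with 10 µM 5-fluorouridine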
How it was run: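 Compounds (11-point) co-dosed with 10 µM 5-FUrd for 16 h at 37 °C onto HEK293T-ATAD5 luciferase reporter cells. Viability measured by CellTiter-Fluor fluorescence, then ATAD5 reporter signal by luminescence.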

[5] = qHTS for Antimalaria activity screened against the NCATS CANVASS Library (AID 1347380); note: nearly all actives have a fitted effect of over 40% in size; note: potency is the fitted concentration of half-maximal effect;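 for activity change, negative = inhibition: Plasmodium falciparum strain Dd2 asexual parasites grown in red blood cells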
How it was run: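 SYBR Green fluorescence at 485/535 nm was read 18 hr after lysis. This followed a 72 hr incubation at 37C in 5% O2, 5% CO2 of Dd2-infected erythrocytes (0.3% parasitemia, 2.5% final hematocrit) with compounds titrated over 11 concentrations.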

[6] = Secretion counterscreen for inhibitors of the SERCaMP assay screened against the NCATS CANVASS Library (AID 1347390);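 note: light from luciferase secreted into medium read as a measure of general secretion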; note: potency is the fitted concentration of half-maximal effect
How it was run: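 Luminescence from constitutively secreted GLuc in SH-SY5Y-GLuc STOP cells, read after coelenterazine addition, served as read-out. Compounds tested 0.001 - 77 uM for 20 h at 37C; Brefeldin A as positive control.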

[7] = U-118MG Cancer Cell Toxicity qHTS against the NCATS CANVASS Library (AID 1347351)
How it was run: as §1

[8] = qHTS for Activators of p53 Stress Response Pathway screened against the NCATS CANVASS Library (AID 1347388)
How it was run: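 p53RE-bla HCT-116 cells (4000/well) were pre-incubated for 5 h, then treated with compound (11 points) for 16 h at 37C. After 2 h with CCF4, the 460/530 nm ratio gave reporter activation; CellTiter-Glo measured viability.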

[9] = Confirmation and Secondary Assay for Modulators of Hemoglobin Beta Chain Splicing at IVS2 654 locus (AID 910);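 note: HeLa cells stably carrying EGFP split by mutant beta-globin IVS2-654 intron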
How it was run: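 HeLa cells stably expressing EGFP interrupted by β-globin IVS2-654 intron, seeded overnight in Opti-MEM/2% FCS, then treated 2 days at 37 °C. Restored splicing read as total peak GFP intensity per well by laser scanning cytometry (488 nm excitation, 500–520 nm emission); 500 nM antisense PNA as control.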

[10] = qHTS to identify inhibitors of the type 1 interferon - major histocompatibility complex class I in skeletal muscle: primary screen against the NCATS Mechanism Interrogation Plate v5.0 (MIPE) Libary (AID 1347411); note: potency is the fitted concentration of half-maximal effect; nearly all actives have a fitted effect of over 65% in size
How it was run: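 Luminescence from CRISPR HiBit-tagged endogenous HLA-B in human myoblasts reported MHC class I level after 24 h of IFN-beta (4 ng/ml) plus compound. Compounds ran as 11-point 1:3 series, top 46 uM final.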

[11] = Primary qHTS for inhibitors of nuclear receptor binding SET domain protein 2 (NSD2) in an isogenic RCH-ACV NSD2 p.E1099K mutant (9B) (AID 1645876); note: potency is the fitted concentration of half-maximal effect; nearly all actives have a fitted effect of over 70% in size
[12] = Primary qHTS for inhibitors of nuclear receptor binding SET domain protein 2 (NSD2) in an RCH-ACV wild type WT cells (2C) (AID 1645877); note: potency is the fitted concentration of half-maximal effect; nearly all actives have a fitted effect of over 70% in size
[13] = molecular target: Glutathione peroxidase 1 (Homo sapiens) (UniProt P07203); assay: Primary qHTS Assay for Inhibitors of Recombinant Selenoprotein Glutathione Peroxidase 1 (GPX1) (AID 1845191); note: nearly all actives have a fitted effect of over 65% in size
Glutathione peroxidase 1 (Homo sapiens), sequence (P07203 whole entry, looked up): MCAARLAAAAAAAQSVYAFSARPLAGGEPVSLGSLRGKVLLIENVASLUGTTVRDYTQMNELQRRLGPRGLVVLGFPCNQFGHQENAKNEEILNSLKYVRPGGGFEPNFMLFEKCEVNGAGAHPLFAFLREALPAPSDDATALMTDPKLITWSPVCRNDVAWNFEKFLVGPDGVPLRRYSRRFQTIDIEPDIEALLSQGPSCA
How it was run: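 GR-coupled readout: NADPH consumption tracked by fluorescence, ex 340/em 450 nm, at t=0 and after 15 min at RT. Final mix 10 nM GPX1, 1 mM GSH, 0.5 mM CHP, 0.5 mM NADPH, 100 nM GR, 0.01% BSA, following 30 min enzyme–compound preincubation.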

[14] = molecular target: Phospholipid hydroperoxide glutathione peroxidase GPX4 (Homo sapiens) (UniProt P36969); assay: Primary qHTS Assay for Inhibitors of Recombinant Selenoprotein Glutathione Peroxidase 4 (GPX4) (AID 1845192); conditions: outcome: dose series up to 50 µM unless noted; note: nearly all actives have a fitted effect of over 65% in size
Phospholipid hydroperoxide glutathione peroxidase GPX4 (Homo sapiens), sequence (P36969 whole entry, looked up): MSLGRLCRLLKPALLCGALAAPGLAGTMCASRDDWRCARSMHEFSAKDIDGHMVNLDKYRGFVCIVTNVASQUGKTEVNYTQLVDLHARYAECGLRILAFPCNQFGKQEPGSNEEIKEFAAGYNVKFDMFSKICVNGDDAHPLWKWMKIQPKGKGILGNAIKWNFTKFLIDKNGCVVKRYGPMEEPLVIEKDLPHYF
How it was run: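 Steps: GPX4 plus compound, 30 min RT; add GR/GSH/NADPH master mix; start with cumene hydroperoxide; read 340/450 nm fluorescence at 0 and 15 min. Finals were 200 nM GPX4, 1 mM GSH, 0.5 mM CHP, 0.5 mM NADPH, 100 nM GR.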

[15] = qHTS drug screen for cell cycle checkpoint inhibitors in PARPi-resistant BRCA-mutant ovarian cancer cell lines. (AID 1963452; calls by dose curve; note: potency is the fitted concentration of half-maximal effect); conditions: PEO1/OlaR viability, CellTiter-Glo luminescence, 96 h; for Z-AUC: stronger effect = lower value
How it was run: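 PEO1, PEO4 and PEO1/OlaR ovarian cancer cells, 600 per well, exposed 96 h at 37C to a dilution series. Viability read by CellTiter-Glo luminescence, normalized to DMSO and empty wells; activity summarized as Z-AUC.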

[16] = qHTS assay to identify inhibitors of the type 1 interferon - major histocompatibility complex class I in skeletal muscle: Counter screen cell viability and HiBit confirmation (AID 1347412); conditions: iHSKM muscle cells + IFN-b, HiBiT or CellTiter-Glo, 24 h; for Potency: HiBiT; for activity change, negative = inhibition: Viability, at 45.9 µM (top of the series); note: potency is the fitted concentration of half-maximal effect; for all read-outs here: nearly all actives have a fitted effect of over 60% in size
How it was run: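 Duplicate plates, pinned identically: one read for HiBiT-tagged endogenous HLA-B luminescence, the other for ATP-content viability via CellTiter Glo. Cells were genome-engineered human myoblasts given 4 ng/ml IFN-b; compounds 12-pt, 1:3 from 46 uM final; 24 hr exposure.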

[17] = measured here: PEO1 parental Z-AUC

## O=Cc1ccc2n1C[C@]1(C[C@H](O)[C@@H](CO)O1)OC2
[1]
  Potency: inactive
[2]
  Potency: inactive
[3]
  Potency: inactive
[4]
  Potency: inactive
[5]
  Potency: inactive
[6]
  Potency: inactive

## COc1ccc([C@@H]2c3cc4c(cc3C[C@H](C)C2C)OCO4)cc1OC (some centres not stated)
[1]
  Potency: inactive
[7]
  Potency: inactive

## CC1(C)CC[C@]2(CO)CC[C@]3(C)C(=CCC4[C@@]5(C)CC[C@H](O)C(C)(C)C5CC[C@]43C)C2C1 (some centres not stated)
[2]
  Potency: inactive
[7]
  Potency: inactive
[3]
  Potency: inactive
[8]
  Potency: inactive

## O=C1CC(c2ccc(O)cc2)Oc2ccccc21 (configuration not stated)
[9]
  outcome: inactive
[2]
  Potency: 3750 nM (active)
[7]
  Potency: inactive
[3]
  Potency: inactive
[5]
  Potency: inactive

## C=C[C@@]1(C)CC[C@@H]([C@H](C)C(C)=O)O1
[2]
  Potency: inactive
[7]
  Potency: inactive
[3]
  Potency: inactive
[4]
  Potency: inactive
[8]
  Potency: inactive

## O=C1CC(c2ccc(O)cc2)Oc2cc(O)cc(O)c21 (configuration not stated)
[9]
  outcome: inactive
[2]
  Potency: inactive
[7]
  Potency: inactive
[4]
  Potency: inactive
[8]
  Potency: inactive
[6]
  Potency: inactive

## CN1C(=O)C(=O)N2C(=C[C@]3(c4c[nH]c5ccccc45)c4ccccc4N[C@H]23)C1=O
[1]
  Potency: inactive
[2]
  Potency: inactive
[7]
  Potency: inactive
[3]
  Potency: inactive
[4]
  Potency: inactive
[8]
  Potency: inactive

## O[C@H]1C=C2[C@H]3CN(Cc4cc5c(cc43)OCO5)[C@H]2C[C@@H]1O
[5]
  Potency: 5290 nM (active)
[6]
  Potency: 38400 nM (active)

## C/C1=C/[C@@H](C)[C@H](O)C/C=C/CC/C=C/C(=O)O[C@@H]1[C@H](C)C(=O)CCCC1CC(=O)NC(=O)C1
[3]
  Potency: inactive
[4]
  Potency: 20900 nM (active)
[5]
  Potency: inactive
[8]
  Potency: inactive

## Fc1cccc(-n2cnc3c(NCc4nc5c(F)c(F)ccc5[nH]4)nc(N4CCOCC4)nc32)c1
[10]
  Potency: 523 nM (active)
[11]
  Potency: 166 nM (active)
[12]
  Potency: 166 nM (active)
[13]
  Potency: inactive
[14]
  Potency: inactive
[15]
  Z-AUC: -1.76 (inactive)
[15]; [17]
  Z-AUC: -2.45
[15]; measured here: PEO4 Z-AUC
  Z-AUC: -2.33
[16]
  Potency: 442 nM (active)
  activity change, negative = inhibition: -14.7% (inactive)

## O=C(/C=C\n1cnc(-c2cc(C(F)(F)F)cc(C(F)(F)F)c2)n1)NNc1cnccn1
[10]
  Potency: 7390 nM (active)
[11]
  Potency: 2630 nM (active)
[12]
  Potency: 2090 nM (active)
[13]
  Potency: inactive
[14]
  Potency: inactive
[15]
  Z-AUC: -0.586 (inactive)
[15]; [17]
  Z-AUC: -2.16
[15]; measured here: PEO4 Z-AUC
  Z-AUC: -1.63
[16]
  Potency: 625 nM (active)
  activity change, negative = inhibition: -1.81% (inactive)

## CN(C)C/C=C/C(=O)Nc1ccc(C(=O)N2CCC[C@@H](Nc3ncc(Cl)c(-c4c[nH]c5ccccc45)n3)C2)cc1
[10]
  Potency: 1470 nM (active)
[11]
  Potency: 166 nM (active)
[12]
  Potency: 132 nM (active)
[13]
  Potency: inactive
[14]
  Potency: inactive
[15]
  Z-AUC: -1.88 (inactive)
[15]; [17]
  Z-AUC: -2.59
[15]; measured here: PEO4 Z-AUC
  Z-AUC: -2.1
[16]
  Potency: 1110 nM (active)
  activity change, negative = inhibition: 26.2% (inactive)

## CC[C@H]1[C@@H](C)[C@@H](c2cc(OC)c(OC)cc2OC)[C@H](C)[C@@H](c2cc(OC)c(OC)cc2OC)[C@@]12C=C(OC)C(=O)C=C2OC
[2]
  Potency: 23600 nM (active)

## Cc1ncsc1-c1ccc([C@H](C)NC(=O)[C@@H]2C[C@@H](O)CN2C(=O)[C@@H](NC(=O)COCCCOCCNC(=O)C[C@@H]2N=C(c3ccc(Cl)cc3)c3c(sc(C)c3C)-n3c(C)nnc32)C(C)(C)C)cc1
[10]
  Potency: 208 nM (active)
[11]
  Potency: 14.8 nM (active)
[12]
  Potency: 18.6 nM (active)
[13]
  Potency: inactive
[14]
  Potency: inactive
[15]
  Z-AUC: -2.25 (inactive)
[15]; [17]
  Z-AUC: -2.46
[15]; measured here: PEO4 Z-AUC
  Z-AUC: -2.23
[16]
  Potency: 394 nM (active)
  activity change, negative = inhibition: -12.4% (inactive)

## CN1CC[C@@]23c4ccccc4N[C@@H]1[C@@]21CCN(C)[C@@H]3Nc2ccccc21
[2]
  Potency: inactive
[4]
  Potency: inactive
[5]
  Potency: 7.5 nM (active)
[8]
  Potency: inactive
[6]
  Potency: inactive

## O=C(/C=C/C#Cc1cccc(NS(=O)(=O)c2ccccc2)c1)NO
[10]
  Potency: 2550 nM (active)
[11]
  Potency: 456 nM (active)
[12]
  Potency: 574 nM (active)
[13]
  Potency: inactive
[14]
  Potency: inactive
[15]
  Z-AUC: -0.732 (inactive)
[15]; [17]
  Z-AUC: -0.336
[15]; measured here: PEO4 Z-AUC
  Z-AUC: -0.647
[16]
  Potency: 6250 nM (active)
  activity change, negative = inhibition: -1.87% (inactive)

## C[C@@]12CCC[C@@](C)(C(=O)O)[C@H]1CC[C@@]13C[C@@H](CC[C@H]12)[C@](C)(O)C3
[2]
  Potency: inactive
[4]
  Potency: inactive
[5]
  Potency: inactive
[8]
  Potency: inactive
[6]
  Potency: inactive

## CO[C@@H]1[C@H](O)[C@@H](C)O[C@@H](OC[C@@H]2C(C)OC(=O)/C=C/[C@H](C)C(O[C@@H]3O[C@H](C)CC4(OC(=O)O[C@@H]4C)C3O)[C@@H](C)CC(C)C(=O)/C=C/[C@H]3OC23)[C@@H]1OC (some centres not stated)
[2]
  Potency: 18800 nM (active)
[3]
  Potency: inactive
[4]
  Potency: 16600 nM (active)
[5]
  Potency: 14900 nM (active)

## COC(=O)[C@@]1(C)CCC[C@]2(C)c3cc(OC)ccc3CC[C@@H]12
[2]
  Potency: inactive
[7]
  Potency: inactive

## O=C(/C=C/c1ccc(CN(CCO)CCc2c[nH]c3ccccc23)cc1)NO
[10]
  Potency: 186 nM (active)
[11]
  Potency: 132 nM (active)
[12]
  Potency: 132 nM (active)
[13]
  Potency: inactive
[14]
  Potency: inactive
[15]
  Potency: 174 nM (active)
[15]; [17]
  Z-AUC: -1.35
[15]; measured here: PEO4 Z-AUC
  Z-AUC: -1.27
[16]
  Potency: 198 nM (active)
  activity change, negative = inhibition: -12.6% (inactive)

— PubChem BioAssay (NCATS)
